Experimental data published in the supplement of paper PMC10849652.
The full data set covers some 8,800 targets. This sample favours those with a hit. About 0.5% of all pairs of compound and target were hits.

How the values were obtained:
Experiment in all cases: log2 fold change, soluble protein after heating vs DMSO (PISA); higher = thermal stabilisation; K562 lysate, 10 uM; active = over 0.2 and 3.5 SD of the protein, either way, in both replicates (recomputed)
[1] = compound: C1=CC=C(C=C1)[C@H](COC2=CC3=C(C=C2)NC(=O)N3)NC(=O)C4=CC=CN(C4=O)CC5=CC(=C(C=C5)F)F
Outline: (§1)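 Following dounce homogenisation of K562 pellets in PBS pH 7.4 with 1 mM MgCl2, crude extract at 1 mg/mL protein was incubated for 30 min with 10 μM compound. Aliquots were then heated for 3 min over 48°C-58°C and pooled, NP-40 was added to 0.5% at 4°C, and soluble protein was recovered as the supernatant at 21,000xg for 90 min. Channel-sum-equalised TMTpro 16plex LC-MS/MS quantified this protein. Each value, from duplicates, is a log-two fold change in thermal stability relative to solvent controls.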

[2] = compound: CC1=C(SC2=C1C(=N[C@H](C3=NN=C(N32)C)CC(=O)N)C4=CC=C(C=C4)Cl)C
Outline: as §1

[3] = compound: CC1=C2C(=CC=C1)N=C(N(C2=O)C3=CC=CC=C3C)CN4C=NC5=C(N=CN=C54)N
Outline: as §1

[4] = compound: Cc1sc2c(c1C)C(c1ccc(Cl)cc1)=N[C@@H](CC(=O)OC(C)(C)C)c1nnc(C)n1-2
Outline: as §1

[5] = compound: c1ccc([C@@H]2C[C@H]2NC2CCNCC2)cc1
Outline: as §1

Measured: log2 fold change

BCKDK (UniProt O14874)
inactive: [1] -0.036 | [2] -0.007 | [3] -0.037 | [4] 0.016 | [5] 0.012

ATAD1 (UniProt Q8NBU5)
Sequence of UniProt Q8NBU5 (Q8NBU5 whole entry, looked up): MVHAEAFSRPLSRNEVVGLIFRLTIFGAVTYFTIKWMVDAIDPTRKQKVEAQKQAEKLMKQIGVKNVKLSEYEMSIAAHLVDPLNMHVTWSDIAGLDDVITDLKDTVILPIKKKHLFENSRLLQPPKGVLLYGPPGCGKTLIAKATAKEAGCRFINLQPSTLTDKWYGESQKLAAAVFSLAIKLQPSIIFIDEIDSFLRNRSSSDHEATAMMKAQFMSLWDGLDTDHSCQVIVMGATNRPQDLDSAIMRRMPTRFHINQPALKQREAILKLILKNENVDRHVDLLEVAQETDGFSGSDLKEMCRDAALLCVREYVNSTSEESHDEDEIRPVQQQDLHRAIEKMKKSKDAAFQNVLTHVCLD
inactive: [1] -0.052 | [2] 0.032 | [3] -0.015 | [4] -0.092 | [5] 0.002

CHCHD1 (UniProt Q96BP2)
active: [5] 0.627
inactive: [1] -0.026 | [2] 0.024 | [3] -0.04 | [4] -0.091

CAMKK1 isoform 2 (UniProt Q8N5S9)
inactive: [1] 0.006 | [2] 0.03 | [3] 0.011 | [4] 0.071 | [5] -0.103

CHD5 (UniProt Q8TDI0)
Sequence of UniProt Q8TDI0 (Q8TDI0 whole entry, looked up): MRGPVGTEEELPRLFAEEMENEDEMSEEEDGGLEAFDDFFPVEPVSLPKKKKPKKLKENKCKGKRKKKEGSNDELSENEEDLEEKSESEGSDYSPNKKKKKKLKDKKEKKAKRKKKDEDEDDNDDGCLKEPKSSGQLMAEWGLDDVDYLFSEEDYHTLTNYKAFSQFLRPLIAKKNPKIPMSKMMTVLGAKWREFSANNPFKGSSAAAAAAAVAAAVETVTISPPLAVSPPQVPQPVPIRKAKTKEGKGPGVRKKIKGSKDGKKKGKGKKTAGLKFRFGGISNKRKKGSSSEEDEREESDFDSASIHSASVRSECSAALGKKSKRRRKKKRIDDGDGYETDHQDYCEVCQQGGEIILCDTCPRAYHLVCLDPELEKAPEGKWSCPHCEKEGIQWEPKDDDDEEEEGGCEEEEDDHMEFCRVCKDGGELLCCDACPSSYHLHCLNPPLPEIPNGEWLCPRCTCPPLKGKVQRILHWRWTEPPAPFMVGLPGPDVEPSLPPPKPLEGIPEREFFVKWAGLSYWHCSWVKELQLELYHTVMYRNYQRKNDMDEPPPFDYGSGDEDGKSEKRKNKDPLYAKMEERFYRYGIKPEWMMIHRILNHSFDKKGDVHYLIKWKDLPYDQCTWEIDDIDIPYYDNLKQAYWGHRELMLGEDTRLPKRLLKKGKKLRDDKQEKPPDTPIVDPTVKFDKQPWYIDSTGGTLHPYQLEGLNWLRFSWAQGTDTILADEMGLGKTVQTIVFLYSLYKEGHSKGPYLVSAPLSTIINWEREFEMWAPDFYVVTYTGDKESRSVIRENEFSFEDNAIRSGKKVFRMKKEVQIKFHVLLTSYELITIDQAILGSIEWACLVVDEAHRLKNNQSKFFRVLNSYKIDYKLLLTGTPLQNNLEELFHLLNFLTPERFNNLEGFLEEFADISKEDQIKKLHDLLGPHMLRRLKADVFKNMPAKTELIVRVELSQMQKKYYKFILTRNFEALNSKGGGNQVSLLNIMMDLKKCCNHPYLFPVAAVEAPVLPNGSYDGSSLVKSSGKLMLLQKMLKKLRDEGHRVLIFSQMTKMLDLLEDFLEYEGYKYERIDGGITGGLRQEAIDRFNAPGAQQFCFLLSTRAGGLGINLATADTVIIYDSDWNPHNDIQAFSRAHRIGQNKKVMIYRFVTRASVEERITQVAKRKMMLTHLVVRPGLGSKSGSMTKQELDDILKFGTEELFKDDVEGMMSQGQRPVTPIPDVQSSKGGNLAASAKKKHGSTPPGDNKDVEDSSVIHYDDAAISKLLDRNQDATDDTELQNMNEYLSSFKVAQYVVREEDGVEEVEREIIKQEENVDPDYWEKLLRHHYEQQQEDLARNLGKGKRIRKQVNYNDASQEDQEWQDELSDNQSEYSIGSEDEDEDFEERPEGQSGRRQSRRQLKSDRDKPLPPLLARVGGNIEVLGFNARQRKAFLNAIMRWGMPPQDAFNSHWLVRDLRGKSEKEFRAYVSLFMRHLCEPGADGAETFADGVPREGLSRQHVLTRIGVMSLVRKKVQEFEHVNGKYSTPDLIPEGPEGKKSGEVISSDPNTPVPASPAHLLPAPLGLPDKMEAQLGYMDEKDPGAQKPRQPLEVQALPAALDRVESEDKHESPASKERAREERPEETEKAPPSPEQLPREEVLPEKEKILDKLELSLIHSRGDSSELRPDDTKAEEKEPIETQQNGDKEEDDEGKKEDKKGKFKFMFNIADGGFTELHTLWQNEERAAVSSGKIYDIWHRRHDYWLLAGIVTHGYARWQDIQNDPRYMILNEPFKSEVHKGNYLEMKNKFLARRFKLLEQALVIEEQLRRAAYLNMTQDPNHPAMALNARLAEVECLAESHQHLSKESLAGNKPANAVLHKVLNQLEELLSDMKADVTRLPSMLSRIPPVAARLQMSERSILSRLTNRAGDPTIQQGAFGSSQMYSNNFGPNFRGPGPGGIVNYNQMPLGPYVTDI
inactive: [1] -0.039 | [2] 0.003 | [3] -0.002 | [4] 0.085 | [5] 0.032

CCPG1 isoform 5 (UniProt Q9ULG6)
inactive: [1] -0.069 | [2] -0.118 | [3] 0.046 | [4] -0.082 | [5] -0.026

CAPNS1 (UniProt P04632)
inactive: [1] 0 | [2] -0.041 | [3] -0.067 | [4] 0.057 | [5] -0.014

BRAT1 (UniProt Q6PJG6)
inactive: [1] -0.043 | [2] -0.005 | [3] 0.027 | [4] 0.005 | [5] 0.003

CCNK isoform 4 (UniProt O75909)
Sequence of UniProt O75909 (O75909 whole entry, looked up): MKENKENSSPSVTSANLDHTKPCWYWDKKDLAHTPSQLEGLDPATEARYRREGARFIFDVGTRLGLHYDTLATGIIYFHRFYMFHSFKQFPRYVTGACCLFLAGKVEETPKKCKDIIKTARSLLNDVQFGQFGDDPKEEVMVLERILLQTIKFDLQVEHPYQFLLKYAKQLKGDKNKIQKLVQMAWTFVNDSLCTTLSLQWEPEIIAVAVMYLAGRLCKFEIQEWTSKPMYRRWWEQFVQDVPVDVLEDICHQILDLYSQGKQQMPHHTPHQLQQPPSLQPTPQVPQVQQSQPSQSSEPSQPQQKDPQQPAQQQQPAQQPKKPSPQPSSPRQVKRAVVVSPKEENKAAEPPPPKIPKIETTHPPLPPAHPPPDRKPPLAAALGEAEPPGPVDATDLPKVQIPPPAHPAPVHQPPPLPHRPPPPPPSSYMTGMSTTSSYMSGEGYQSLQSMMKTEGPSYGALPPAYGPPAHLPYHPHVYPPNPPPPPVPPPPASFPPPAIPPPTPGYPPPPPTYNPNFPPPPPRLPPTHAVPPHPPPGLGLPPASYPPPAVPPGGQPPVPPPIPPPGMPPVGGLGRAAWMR
inactive: [1] -0.018 | [2] -0.045 | [3] -0.026 | [4] -0.047 | [5] -0.175

CHD1L (UniProt Q86WJ1)
inactive: [1] -0.012 | [2] 0.036 | [3] 0.037 | [4] -0.009 | [5] 0.052

BNIP1 (UniProt Q12981)
inactive: [1] 0.021 | [2] -0.051 | [3] 0.001 | [4] 0.018 | [5] 0.149

CCNA2 (UniProt P20248)
inactive: [1] 0.013 | [2] -0.006 | [3] -0.003 | [4] -0.021 | [5] -0.068

CCNY (UniProt Q8ND76)
inactive: [1] -0.04 | [2] 0.048 | [3] -0.104 | [4] -0.064 | [5] -0.028

CDC7 (UniProt O00311)
inactive: [1] -0.063 | [2] 0.084 | [3] 0.019 | [4] 0.003 | [5] 0.008

CES2 isoform 4 (UniProt O00748)
inactive: [1] 0.129 | [2] 0.159 | [3] -0.089 | [4] 0.093 | [5] -0.07

CD63 (UniProt P08962)
Sequence of UniProt P08962 (P08962 whole entry, looked up): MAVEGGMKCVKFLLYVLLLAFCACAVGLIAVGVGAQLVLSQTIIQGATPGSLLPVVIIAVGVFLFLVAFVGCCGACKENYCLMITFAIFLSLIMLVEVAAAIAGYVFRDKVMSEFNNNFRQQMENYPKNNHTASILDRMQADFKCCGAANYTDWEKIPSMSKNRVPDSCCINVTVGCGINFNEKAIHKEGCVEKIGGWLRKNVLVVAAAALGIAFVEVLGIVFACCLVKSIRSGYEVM
inactive: [1] 0.006 | [2] 0.001 | [3] -0.008 | [4] -0.13 | [5] -0.242

ATP9B (UniProt O43861)
inactive: [1] 0.109 | [2] -0.028 | [3] 0.015 | [4] -0.019 | [5] -0.079

CHAC2 (UniProt Q8WUX2)
inactive: [1] 0.079 | [2] 0.005 | [3] 0.028 | [4] -0.025
active: [5] 0.344

C15orf41 (UniProt Q9Y2V0)
inactive: [1] 0.111 | [2] -0.007 | [3] 0.029 | [4] 0.084 | [5] -0.008

CALB2 (UniProt P22676)
inactive: [1] -0.067 | [2] -0.053 | [3] 0.009 | [4] -0.007 | [5] 0.013

CARNMT1 (UniProt Q8N4J0)
inactive: [1] 0.032 | [2] -0.003 | [3] 0.072 | [4] -0.039 | [5] -0.174

CDK9 isoform 2 (UniProt P50750)
inactive: [1] -0.001 | [2] -0.043 | [3] -0.015 | [4] -0.008 | [5] -0.114

CDKN1C (UniProt P49918)
Sequence of UniProt P49918 (P49918 whole entry, looked up): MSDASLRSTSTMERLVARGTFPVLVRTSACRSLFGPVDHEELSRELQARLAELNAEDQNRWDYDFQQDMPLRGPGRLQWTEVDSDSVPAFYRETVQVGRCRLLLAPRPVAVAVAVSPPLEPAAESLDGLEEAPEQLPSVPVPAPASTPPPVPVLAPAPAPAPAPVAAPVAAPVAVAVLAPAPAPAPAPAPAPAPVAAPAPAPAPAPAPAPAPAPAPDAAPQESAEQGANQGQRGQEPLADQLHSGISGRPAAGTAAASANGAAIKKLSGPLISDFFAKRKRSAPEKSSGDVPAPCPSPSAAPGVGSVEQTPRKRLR
inactive: [1] 0.035 | [2] -0.012 | [3] 0.185 | [4] 0.094 | [5] 0.025

C3 (UniProt P01024)
inactive: [1] 0.013 | [2] 0.054 | [3] 0.132 | [4] -0.035 | [5] -0.03

BCR (UniProt P11274)
inactive: [1] -0.03 | [2] 0.005 | [3] -0.014 | [4] 0.007 | [5] 0.027

CBR1 (UniProt P16152)
Sequence of UniProt P16152 (P16152 whole entry, looked up): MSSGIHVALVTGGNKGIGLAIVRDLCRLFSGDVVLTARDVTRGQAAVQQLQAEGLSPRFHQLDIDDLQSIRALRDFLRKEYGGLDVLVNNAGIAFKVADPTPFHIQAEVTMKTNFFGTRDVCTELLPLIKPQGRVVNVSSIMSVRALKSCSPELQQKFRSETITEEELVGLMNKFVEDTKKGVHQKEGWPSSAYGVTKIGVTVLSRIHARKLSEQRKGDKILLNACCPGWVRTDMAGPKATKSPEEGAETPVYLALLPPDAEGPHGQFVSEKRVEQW
inactive: [1] 0.03 | [2] -0.004 | [3] 0.013 | [4] -0.021 | [5] -0.056

CEP41 (UniProt Q9BYV8)
inactive: [1] -0.026 | [2] -0.06 | [3] -0.106 | [4] -0.068 | [5] -0.045

ATRIP (UniProt Q8WXE1)
inactive: [1] -0.042 | [2] -0.02 | [3] -0.056 | [4] -0.032 | [5] 0.093

BRAF (UniProt P15056)
inactive: [1] -0.024 | [2] -0.051 | [3] 0.012 | [4] -0.017 | [5] -0.06

CCDC47 (UniProt Q96A33)
inactive: [1] -0.043 | [2] 0.005 | [3] 0.022 | [4] 0.017 | [5] 0.018

AVEN (UniProt Q9NQS1)
inactive: [1] 0.205 | [2] 0.025 | [3] 0.003 | [4] 0.013 | [5] -0.058

ATP2B4 (UniProt P23634)
inactive: [1] -0.021 | [2] 0.036 | [3] 0.059 | [4] 0.029 | [5] -0.081

ATP13A1 (UniProt Q9HD20)
inactive: [1] 0.006 | [2] -0.001 | [3] 0.079 | [4] 0.064 | [5] 0.03

CHD4 isoform 2 (UniProt Q14839)
inactive: [1] 0 | [2] 0.003 | [3] 0.029 | [4] 0.021 | [5] 0.009

CENPQ (UniProt Q7L2Z9)
inactive: [1] -0.02 | [2] -0.02 | [3] 0.038 | [4] 0.021 | [5] -0.013

CDAN1 (UniProt Q8IWY9)
inactive: [1] -0.011 | [2] 0.011 | [3] 0.062 | [4] 0.026 | [5] 0.005

CDK8 (UniProt P49336)
Sequence of UniProt P49336 (P49336 whole entry, looked up): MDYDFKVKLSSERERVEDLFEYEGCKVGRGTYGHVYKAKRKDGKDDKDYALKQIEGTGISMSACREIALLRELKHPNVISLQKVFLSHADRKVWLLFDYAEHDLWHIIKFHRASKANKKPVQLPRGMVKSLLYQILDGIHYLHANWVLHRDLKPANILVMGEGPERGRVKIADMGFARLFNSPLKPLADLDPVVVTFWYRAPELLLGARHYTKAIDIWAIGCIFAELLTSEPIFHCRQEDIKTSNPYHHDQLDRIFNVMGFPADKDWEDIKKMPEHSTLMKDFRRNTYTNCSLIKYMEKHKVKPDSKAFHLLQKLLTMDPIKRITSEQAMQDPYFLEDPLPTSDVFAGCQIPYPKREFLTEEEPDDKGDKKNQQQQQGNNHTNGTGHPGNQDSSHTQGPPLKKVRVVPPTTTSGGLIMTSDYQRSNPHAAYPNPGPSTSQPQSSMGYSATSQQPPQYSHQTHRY
inactive: [1] -0.05 | [2] -0.108 | [3] 0.202 | [4] 0.017 | [5] -0.045

ATP11A (UniProt P98196)
inactive: [1] 0.04 | [2] -0.014 | [3] -0.004 | [4] 0.005 | [5] -0.026

C2CD5 isoform 3 (UniProt Q86YS7)
inactive: [1] 0.015 | [2] 0.059 | [3] 0.014 | [4] -0.009 | [5] -0.169

BRD2 isoform 2 (UniProt P25440)
inactive: [1] 0.024 | [3] 0.081 | [5] 0.071
active: [2] 1.06 | [4] 0.644

CELF2 isoform 3 (UniProt O95319)
inactive: [1] -0.009 | [2] -0.012 | [3] 0.005 | [4] 0.012 | [5] 0.08

C18orf32 (UniProt Q8TCD1)
inactive: [1] 0.039 | [2] 0.004 | [3] -0.245 | [4] -0.028 | [5] 0.076

BUD23 isoform 3 (UniProt O43709)
inactive: [1] 0.076 | [2] 0.03 | [3] 0.021 | [4] 0 | [5] -0.154

CAD (UniProt P27708)
inactive: [1] -0.011 | [2] 0.009 | [3] 0.003 | [4] 0.022 | [5] 0.002

BCKDHB (UniProt P21953)
inactive: [1] 0.027 | [2] 0.023 | [3] 0.09 | [4] 0.074 | [5] 0.119

CCNH (UniProt P51946)
inactive: [1] -0.028 | [2] -0.004 | [3] 0.022 | [4] -0.039 | [5] -0.01

C8orf37 (UniProt Q96NL8)
inactive: [1] 0.072 | [2] -0.08 | [3] -0.094 | [4] -0.008 | [5] 0.141

C18orf25 (UniProt Q96B23)
Sequence of UniProt Q96B23 (Q96B23 whole entry, looked up): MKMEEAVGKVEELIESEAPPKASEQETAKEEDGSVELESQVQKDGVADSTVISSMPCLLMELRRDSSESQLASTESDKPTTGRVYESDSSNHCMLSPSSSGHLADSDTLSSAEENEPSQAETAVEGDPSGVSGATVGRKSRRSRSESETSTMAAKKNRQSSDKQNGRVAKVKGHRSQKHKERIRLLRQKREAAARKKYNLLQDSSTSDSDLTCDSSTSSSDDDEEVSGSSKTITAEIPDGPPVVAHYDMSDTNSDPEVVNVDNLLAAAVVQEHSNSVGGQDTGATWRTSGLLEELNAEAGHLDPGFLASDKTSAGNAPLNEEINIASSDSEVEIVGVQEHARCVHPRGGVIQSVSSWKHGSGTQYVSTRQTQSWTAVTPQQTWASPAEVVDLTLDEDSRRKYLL
inactive: [1] 0.013 | [2] -0.035 | [3] 0.043 | [4] 0.017 | [5] -0.033

CCDC51 (UniProt Q96ER9)
Sequence of UniProt Q96ER9 (Q96ER9 whole entry, looked up): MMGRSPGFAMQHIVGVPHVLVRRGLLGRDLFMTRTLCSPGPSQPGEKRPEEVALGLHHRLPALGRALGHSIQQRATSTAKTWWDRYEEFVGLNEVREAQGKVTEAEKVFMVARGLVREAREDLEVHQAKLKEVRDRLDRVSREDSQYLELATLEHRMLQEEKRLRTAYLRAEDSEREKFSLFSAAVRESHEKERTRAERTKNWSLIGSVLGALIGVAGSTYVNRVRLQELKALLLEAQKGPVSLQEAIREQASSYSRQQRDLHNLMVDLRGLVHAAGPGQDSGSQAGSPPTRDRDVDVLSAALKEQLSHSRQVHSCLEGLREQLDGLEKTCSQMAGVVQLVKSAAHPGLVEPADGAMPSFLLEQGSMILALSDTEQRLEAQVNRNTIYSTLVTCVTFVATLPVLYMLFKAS
inactive: [1] -0.063 | [2] 0.023 | [3] -0.029 | [4] 0.014 | [5] 0.157

CCDC22 (UniProt O60826)
inactive: [1] -0.009 | [2] 0 | [3] -0.044 | [4] 0.053 | [5] 0.032

CDK13 (UniProt Q14004)
inactive: [1] -0.091 | [2] -0.031 | [3] -0.052 | [4] 0.049 | [5] 0.052

ATE1 isoform 2 (UniProt O95260)
inactive: [1] -0.015 | [2] -0.008 | [3] -0.004 | [4] 0.009 | [5] -0.087

ATR (UniProt Q13535)
inactive: [1] -0.061 | [2] -0.036 | [3] -0.04 | [4] 0.003 | [5] -0.095
